# ssDAF12 agonist: S. stercoralis DAF-12 nuclear receptor activators, primary screen, cell-based, luminescence, HEK293, GRIP1 co-expression, lit1-tk-luc; Nuclear hormone receptor DAF-12 (Strongyloides stercoralis); HEK293 ssDAF-12/GRIP1 lit1-tk-luc reporter; % of 3 µM dafachronic acid response; activation, % at 6.8 µM; 1% of 370,000 active; AID 652126, 2013;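 active = activation above the mean over all tested compounds plus 3 SD, cut at about 0.9% in these data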;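 note: 0% = DMSO-only wells and 100% = 3 µM delta7-dafachronic acid wells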
# DAX1 inh-1: DAX1 (NR0B1) inhibitors on StAR promoter, primary screen, cell-based, luminescence, SF-1 (NR5A1), full-length DAX-1 | HEK293T StAR-luciferase reporter, SF-1/DAX-1 repression relief | AID 652010, 2013 | inhibition, % at 6.8 µM | 1.1% of 370,000 active;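 active = inhibition above the mean over all tested compounds plus 3 SD, cut at about 3.6% in these data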;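 note: 0% = DAX-1 cells with DMSO and 100% = cells lacking DAX-1 with DMSO; higher inhibition means more luminescence from relief of DAX-1 repression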
# AHR act: AHR activators, primary screen, cell-based, luminescence, luciferase reporter, human; Aryl hydrocarbon receptor (Homo sapiens), P35869; activation, % at 5 µM; 2.5% of 320,000 active; AHR-responsive luciferase reporter cells; in the data active = activation above about 47%;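 note: 0% = vehicle wells and 100% = reference agonist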
# hgDAF-12 ag: H. glycines DAF-12 receptor agonists, primary screen, cell-based, luminescence, HEK293, GAL4 fusion, UAS-luciferase; HEK293 GAL4-hgDAF12 UAS-luciferase reporter, agonist luminescence; normalized to butyrate control; Nuclear hormone receptor DAF-12 (Heterodera glycines), GAL4 fusion; 1.8% of 370,000 active; activation, % at 6.8 µM;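 active = activation above a cutoff set at the mean of all screened compounds plus 3 SD, cut at about 10% in these data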;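 note: 0% = DMSO wells and 100% = sodium butyrate wells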
# hcDAF12 agonist: H. contortus DAF-12 nuclear receptor activators, primary screen, cell-based, luminescence, HEK293, lit1-tk-luc reporter; HEK293 hcDAF-12 lit1-tk-luc reporter; 0% DMSO, 100% Δ7-dafachronic acid; activation, % at 6.8 µM; 1.4% of 370,000 active;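 active = activation above the mean of all tested compounds plus 3 SD, cut at about 5.5% in these data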;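 note: 100% = response to 3 µM Δ7-dafachronic acid high control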
# DAX1 inh-2: DAX1 (NR0B1) inhibitors, primary screen, cell-based, HEK293, Gal4-DAX1, luciferase luminescence. HEK293 Gal4-DAX1 luciferase reporter. AID 504766, 2011. Nuclear receptor subfamily 0 group B member 1 (Homo sapiens), P51843. inhibition, % at 6.75 µM. 0.99% of 340,000 active;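 active = inhibition above the mean over all tested compounds plus 3 SD, cut at about 4.2% in these data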;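 note: 0% = DAX1-transfected cells with DMSO and 100% = empty-vector control cells with DMSO; inhibition shows as a rise in luminescence from relieved DAX1 repression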
# Target sequence (P51843 207-470 limits assumed): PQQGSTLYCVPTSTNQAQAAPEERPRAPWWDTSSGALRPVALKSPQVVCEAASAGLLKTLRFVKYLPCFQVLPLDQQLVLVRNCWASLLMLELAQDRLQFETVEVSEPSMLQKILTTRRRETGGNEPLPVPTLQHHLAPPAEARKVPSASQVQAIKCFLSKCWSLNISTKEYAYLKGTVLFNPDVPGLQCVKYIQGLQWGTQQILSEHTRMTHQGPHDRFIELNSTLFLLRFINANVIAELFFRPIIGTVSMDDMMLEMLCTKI
# Active calls of the source: *; · = not tested or not shown. A selection: hits, their analogues and other compounds. The true share with any hit is near 5.7%.
SMILES,ssDAF12 agonist,DAX1 inh-1,AHR act,hgDAF-12 ag,hcDAF12 agonist,DAX1 inh-2
CCOC(=O)[C@H]1[C@H]2COc3ccc(Br)cc3[C@H]2N2C(=O)CN(CCc3c[nH]c4ccccc34)C(=O)[C@@]12C,0.9*,0,·,-1,2,0
Cn1c(COc2ccccc2Br)nc2ccccc21,1,2,15,10,4,6.0*
CC(C)(O)C#Cc1ccc(C(=O)NC2CCCCC2)s1,-1,1,9,11*,2,1
CN(C)c1ccc(NC(=O)CCCc2ccccc2)cc1,0,3,37,12*,5,2
O=C(NNC1=NC2(CCCC2)Cc2ccccc21)c1ccncc1,-1,0,24,3,-1,2
O=c1c(-c2cccc([N+](=O)[O-])c2)[n+]([O-])c2ccccc2n1O,-1,0,6,2,1,6.5*
O=P(c1ccccc1)(c1ccccc1)C1CCCO1 (configuration not stated),-1,1,-1,-2,0,4.3*
Cc1ccc(C(=O)Nc2ccc3cn[nH]c3c2)cc1S(=O)(=O)N1CCCCC1,0,0,55*,6,6.1*,0
Cc1sc(CO)c(Sc2ccccc2)c1C(=O)O,0,0,0,-1,6.0*,·
COC(=O)c1ccccc1S(=O)(=O)N(Cc1cc2cc3c(cc2[nH]c1=O)OCO3)C1CCCCC1,·,·,63*,·,·,·
CN1C2=NCCN2C(=O)c2cc(Cl)ccc21,-1,0,59*,0,4,1
CN1CCN(c2ccccc2NC(=O)c2ccc(-c3ccc(Cl)cc3Cl)o2)CC1,-1,0,-2,-1,0,1
COC(=O)C[C@H]1C[C@@H]2c3cc(NS(=O)(=O)c4ccc(OC)cc4)ccc3O[C@@H]2[C@H](CO)O1,-1,-1,·,1,-2,4
NC(=O)CSc1nnc(-c2cccs2)n1Cc1ccco1,-2,0,0,-1,-1,5.5*
O=C(N[C@@H]1c2ccccc2CC[C@@H]1OCc1ccccc1)c1ccc(C(F)(F)F)cc1,0,0,·,0,-1,0
c1ccc(CNC2CC3CCC2C3)cc1 (configuration not stated),0.9*,0,·,4,0,-1
Cc1cccc2c(N=O)c(O)n(CCc3ccccc3)c12,-1,0,67*,-1,-2,0
O=C(OCCCCOC(=O)c1ccccc1)c1ccccc1,-1,0,-1,0,4,-2
O=C(NCc1cccnc1)c1cc(Cl)ccc1[N+](=O)[O-],-1,1,74*,4,-1,1
Cc1cc(C)cc(Nc2ncc3c(n2)CCCC3=O)c1,0,3.9*,-4,10,5,-1
COc1ccc(-c2cc(=O)oc3cc(OCC(=O)NCc4ccccn4)ccc23)cc1,-1,0,15,-1,4,5.7*
COc1ccccc1-n1c(SCC(=O)Nc2cc(C)on2)nc2c([nH]c3ccccc32)c1=O,0,1,68*,2,5,0
O=C(NCCCN1CCCCCC1)c1ccc2c(Cl)c3c(nc2c1)CCCC3,-1,0,1,-1,0,0
O=C(Cc1noc2ccccc12)Nc1ccccn1,0,1,1,11*,2,4
COc1ccc(OC)c(NC(=O)[C@@H]2CCCN2C(=O)c2cccs2)c1,·,·,9,·,·,-1
SMILES,ssDAF12 agonist,DAX1 inh-1,AHR act,hgDAF-12 ag,hcDAF12 agonist,DAX1 inh-2
COc1ccc(-c2nnc(SCc3cccc(C)c3)n2N)cc1,-1,1,-2,-2,-1,0
Cc1ccc(-c2nc(SCC(=O)NCC3CCCO3)c(-c3ccccc3)[nH]2)cc1 (configuration not stated),-1,-2,70*,-1,-2,-1
COc1cc(/C=N/NC(=O)c2ccoc2C)ccc1O,0,1,7,10*,2,3
Cc1cccc(C(=O)CC(=O)c2cc(Cl)ccc2O)c1,·,·,17,·,·,1
CC(NC(=O)c1ccccc1Cl)c1ccc(-n2ccnc2)cc1 (configuration not stated),-1,-1,54*,-2,-1,0
CCc1ccc(N(CC(=O)Nc2ccccc2C(=O)N2CCOCC2)S(C)(=O)=O)cc1,1.5*,-1,2,-1,0,-1
O=C(COc1cc(F)ccc1[N+](=O)[O-])NCCCc1ccccc1,-2,0,13,-2,-2,1
CC1(c2ccc3ccccc3c2)NC(=O)N(CC(=O)Nc2cccc(S(=O)(=O)N3CCOCC3)c2)C1=O (configuration not stated),-2,0,49*,-1,-4,-2
O=C(CN1CCc2cc3c(cc2C1)OCCCO3)Nc1c(F)cccc1F,-2,-6,1,-4,-4,0
COc1ccc(C(=O)Nc2nc(C)c3cc4c(cc3n2)OCO4)cc1,-2,-1,39,-5,0,0
COc1ccc(Nc2nc(-c3cc4cccc(OC)c4oc3=O)cs2)cc1,-1,0,3,5,-2,3
Cc1ccc(OCCCC(=O)NC2CCCCC2)cc1,-1,0,-3,1,-3,5.0*
O=C(O)C(=O)/C(=C\c1cccc2ccccc12)c1ccc2ccccc2n1,0,1,29,1,2,1
CCCCCCn1c(COc2ccccc2F)nnc1SCC(=O)c1c(N)n(C)c(=O)n(C)c1=O,1.2*,1,0,0,-1,·
Cc1c(C(=O)Nc2nc(-c3ccccn3)cs2)oc2ccccc12,·,·,64*,·,·,0
COc1ccc(C(=O)Nc2cc(C(=O)NCCc3ccccc3)ccc2Cl)cc1,-1,0,13,1,3,-1
COc1ccc(C(CNC(=O)C(CC(C)C)NS(=O)(=O)c2ccc(C)cc2)N2CCOCC2)cc1 (configuration not stated),-1,-1,1,-1,0,-1
O=C(Nc1ccccc1F)C1CCCC1,-1,0,-3,-1,0,0
Cc1ccc(NC(=O)OC2CC3CC2[C@H]2CCCCN2C3)cc1 (some centres not stated),-1,0,·,11*,0,·
C=CCOc1ccc(/C=C2\SC(=S)N(N3CCOCC3)C2=O)cc1,0,2,-4,10,5.7*,1
O=C(NCCSc1ccccc1)c1ccccc1,0,3,7,12*,5,3

# Screening data from PubChem BioAssay.
